This is one part of a sample in which hits are shown more often than they occur.
Tg IFNy HTS: blocks Toxoplasma gondii growth in the presence of IFN-gamma; Toxoplasma gondii growth in IFN-gamma-treated host cells; active compounds read low; activity change, negative = inhibition, % (concentration not given with the values); 69,000 compounds, 3.8% hits; in the data active means activity change below about -70%, passing the limit was not always enough;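 further: host cells are HeLa cells infected with Toxoplasma gondii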
Numbers without * were called inactive; i = inactive; ! = not active in a repeat.

SMILES	Tg IFNy HTS
O=C(Nc1cccc(Cl)c1)c1cc2cccnc2n(Cc2ccc(F)cc2)c1=O	51.7
c1cncc(COC2CC3CN(Cc4cccs4)CCN3C2)c1 (centres undefined)	16.7
CCC(=O)N1C[C@@H]2CCN(Cc3c(C)noc3C)C[C@H]2C1	-22.0
CN1C(=O)C2(CCN(Cc3nccs3)CC2)c2ccccc21	3.3
CN1Cc2ccccc2[C@@H]2c3cccc4[nH]cc(c34)C[C@H]21	-78.1*
CC(C)(C)n1nnnc1C(c1ccc(Cl)cc1)N1CC=C(c2ccc(F)cc2)CC1 (centres undefined)	23.2
O=C(/C=C/c1ccccc1)C1C(=O)NC23CCCCC2C1c1ccccc1O3 (centres undefined)	-64.2
CCc1cc2c(cc1-c1cnc(Nc3ccccc3)s1)C(C)(C)CCC2(C)C	-55.0
Cc1noc(C)c1CN1CC[C@@H]2C[C@H](c3ccncn3)O[C@H]2C1	2.9
Cc1cccc(N2CCN(CCn3cccn3)c3nc(C)ccc3C2)n1	5.3
COc1ccc(NC(=O)c2cc3cccnc3n(Cc3ccc(Cl)cc3)c2=O)cc1	i
O=C(Nc1ccc(F)c(Cl)c1)c1c(O)c2cccnc2n(Cc2ccccc2)c1=O	-26.8
COc1ccc(CNC(=O)c2cc3cccnc3n(Cc3ccccc3)c2=O)cc1	-74.0*
CCCN(CCC)C1CCc2ccc(O)cc2C1 (centres undefined)	-76.2*!
CC[C@@]1(O)C(=O)OCc2c1cc1n(c2=O)Cc2cc3ccccc3nc2-1	-88.3*
CCc1ccccc1NC(=O)c1cc2cccnc2n(Cc2ccc(Cl)cc2)c1=O	123.2
CCC1CN(Cc2cc(Cl)c(OC)cc2OC)CCN1C(C)C (centres undefined)	-1.3
COc1ccc(CNC(=O)c2cc3cccnc3n(Cc3ccc(Cl)cc3)c2=O)cc1	-113.5*
CN1CC2CN(C(=O)c3csnn3)CCC2(c2ccccc2)C1 (centres undefined)	-30.9
COc1cccc(CCNC(=O)c2cc3cccnc3n(Cc3ccc(F)cc3)c2=O)c1	35.0
CC(C)OCCCNC(=O)c1cc2cccnc2n(Cc2ccccc2)c1=O	9.1
CN1C(=O)C(C(=O)/C=C/c2ccc(Cl)cc2)C2c3ccccc3OC13CCCC23 (centres undefined)	15.0
Cc1ccsc1CN1C[C@H]2COC[C@@]2(CNC(=O)c2ccno2)C1	-10.7
Cc1ccc(NC(=O)c2c(O)c3cccnc3n(Cc3ccccc3)c2=O)c(C)c1	45.1
O=C(NC[C@@]12COC[C@@H]1CN(Cc1cccs1)C2)c1ccno1	1.8
SMILES	Tg IFNy HTS
Cc1cc(CN2C[C@H]3CN(Cc4ccsc4)CCO[C@@H]3C2)no1	-59.6
Cc1c2ccncc2c(C)c2c1[nH]c1ccccc12	-80.4*
CCOC(C(=O)OCCCN1CCCCCC1)(c1ccccc1)c1ccccc1	-79.7*
CCC1(O)C(=O)OCc2c1cc1n(c2=O)Cc2cc3ccccc3nc2-1 (centres undefined)	-106.1*
COc1ccc(NC(=O)c2cc3cccnc3n(Cc3ccccc3)c2=O)c(OC)c1	12.2
CN1C[C@@H](COCc2cccnc2)[C@]2(CCN(S(C)(=O)=O)C2)C1	-15.8
NCC1[C@H]2CN(Cc3ccc(F)cc3)C[C@@H]12 (some centres undefined)	-14.1
Cc1cc(NC(=O)c2cc3cccnc3n(Cc3ccccc3)c2=O)ccc1Br	58.1
O=C1CNC(=O)N1CC(=O)N1C[C@H](c2ccccc2)[C@@H]2[C@H]1C1CCN2CC1	-2.8
CN(C)[C@@H]1CCN(C(=O)Cc2ccc(F)cc2)[C@H]1Cc1cnn(C)c1	2.9
CC(C)NC(=O)[C@H]1C[C@H]2CN(CC3CC3)C[C@H]1O2	-6.8
O=C(NCc1ccc(Cl)cc1)c1cc2cccnc2n(Cc2ccccc2)c1=O	-66.3
C=CCN1CC[C@@H]2[C@@H]1CCN2c1ncc(F)cn1	2.8
Cn1cc(C(=O)N2CC3(CCN(Cc4cccnc4)C3)C2)cn1	-66.6
CCN1CCN(C(=O)Cc2ccc(Nc3ncc(F)c(Nc4ccc(C(=O)Nc5ccccc5Cl)cc4)n3)cc2)CC1	-72.8*
CCO[C@@H]1CC[C@@H]2[C@H]1OCCN2Cc1cc(C)on1	-11.5
CC(C)CN1CC[C@H]2[C@@H]1CCN2c1ncccn1	17.1
CCCN(CCC)C1CCc2cccc(O)c2C1 (centres undefined)	15.7
COc1ccccc1CCNC(=O)c1cc2cccnc2n(Cc2ccccc2)c1=O	108.7
O=c1c2ccccc2nc(CN2CCCCC2)n1-c1ccccc1	-1.3
C=CCNC(=O)c1cc2cccnc2n(Cc2ccc(F)cc2)c1=O	-18.3
Cc1ccc(CN2C[C@H]3COC[C@@]3(CNC(=O)c3ccno3)C2)s1	-5.7
CC(C)[C@@]1(NC(=O)[C@@H]2C[C@@H]3c4cccc5[nH]cc(c45)C[C@H]3N(C)C2)O[C@@]2(O)[C@@H]3CCCN3C(=O)[C@H](Cc3ccccc3)N2C1=O	-65.9
CN1C2CCC1CC(OC(=O)CCN1CCOCC1)C2 (centres undefined)	-2.5
Cc1cccc(CO[C@@H]2CC[C@@H]3[C@@H]2OCCN3Cc2ccsc2)n1	4.3
SMILES	Tg IFNy HTS
Cc1noc(C)c1CCC(=O)N1CCN2CCN(C)C(=O)C2C1 (centres undefined)	0.2
CC1(C)CC(O)CC(C)(C)N1O	7.7
CN1C[C@@H]2C[C@H](C(=O)Nc3cccnc3)[C@@H](C1)O2	91.9
CC(=O)[O][Hg][c]1ccccc1	-72.3*
O=C(Nc1cccc(Cl)c1)c1c(O)c2cccnc2n(Cc2ccccc2)c1=O	146.0
Cc1noc(C)c1CN1C[C@H]2CN(C(=O)c3cscn3)C[C@@H]2C1	27.2
O=C(NCCCc1ccccc1)c1cc2cccnc2n(Cc2ccc(Cl)cc2)c1=O	25.6
O=C(NCCc1ccccc1)c1cc2cccnc2n(Cc2ccccc2)c1=O	28.8
c1ccc2c(c1)[nH]c1cnccc12	29.1
CC[C@H]1CN2CCC1C[C@@H]2[C@@H](O)c1ccnc2ccc(OC)cc12 (some centres undefined)	-78.2*!
CN(C)C(=O)CN1CCC2C1CC(=O)N2Cc1cccnc1 (centres undefined)	6.2
CCCn1c(C)c(C(=O)c2cccc3ccccc23)c2ccccc21	32.5
CCn1c(-n2cc(C3=CCN(Cc4ncccn4)CC3)cn2)nc2ccccc21	36.8
Cc1cccc(CN2C(=O)C[C@H]3[C@H]2CCN3Cc2cccs2)n1	-92.8*
Cc1c(C(=O)c2cccc3ccccc23)c2cccc3c2n1[C@H](CN1CCOCC1)CO3	-90.1*

Bioassay records as filed in PubChem.
